Source: PubChem
Pf Dd2 growth: P. falciparum Dd2 growth inhibitors, primary screen, SYBR Green fluorescence, single dose replicates; activity change, % at 10 µM; hit rate 2.3% among 94,000; 72 h; stronger effect = lower value; in the data active = activity change below about -80%
C diff HTS: C. difficile growth inhibitors, primary screen, HTS; Clostridium difficile clinical isolate growth, OD600, 24 h; stronger effect = lower value; growth activity, negative = inhibition, % at 16 µg/mL (by protocol); hit rate 0.25% among 86,000; AID 1259249, 2017;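 active = mean growth activity at or below -80% and every replicate also at or below -80%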;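 note: 0% = DMSO wells and -100% = levofloxacin 16 µg/mL wells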
* hit, by the source's call; ? = inconclusive; . = not tested or not shown. This is a sample that favours compounds with a hit; in the whole collection about 2.4% have one here.

SMILES	Pf Dd2 growth	C diff HTS
N#C[C@@H]1[C@H](c2ccc(C#Cc3ccccc3F)cc2)[C@H](CO)N1C(=O)C1CCCC1	-88*	-2
C[C@H]1CN([C@@H](C)CO)C(=O)c2c(c3ccccc3n2C)-c2ccccc2CO[C@H]1CN(C)C(=O)Nc1cccc(Cl)c1Cl	-91*	0
C[C@H]1CN([C@@H](C)CO)C(=O)c2cccc(NC(=O)CCCCCC(=O)Nc3ccccc3N)c2O[C@@H]1CN(C)S(=O)(=O)c1ccc(Cl)cc1	?	1
C[C@@H]1CCCCO[C@H](CN(C)C(=O)CCCN(C)C)[C@@H](C)CN([C@H](C)CO)C(=O)c2cc(NC(=O)Nc3cccc4ccccc34)ccc2O1	-25	-2
C[C@H](CO)N1C[C@H](C)[C@H](CN(C)S(=O)(=O)c2ccc(C(F)(F)F)cc2)OCc2ccccc2-c2c(n(C)c3ccccc23)C1=O	-94*	-1
C[C@H]1CN([C@@H](C)CO)C(=O)c2c(c3ccccc3n2C)-c2ccccc2CO[C@H]1CN(C)C(=O)Nc1ccccc1C(F)(F)F	-84*	0
COc1ccccc1CN1C[C@@H](C)[C@@H](OC)CN(C)C(=O)c2ccc(NC(C)=O)cc2OC[C@@H]1C	-24	.
COc1ccc2c3c([nH]c2c1)[C@H](CO)N(Cc1ccncc1)CC31CN(Cc2ccc(-c3ccccn3)cc2)C1	-89*	5
COc1ccc(S(=O)(=O)N(C)C[C@H]2Oc3c(NC(=O)Nc4ccc5c(c4)OCO5)cccc3C(=O)N([C@H](C)CO)C[C@H]2C)cc1	-14	-6
COc1ccc(NC(=O)N[C@@H]2CC[C@H](CC(=O)NC3CCCCC3)O[C@H]2CO)cc1	14	2
C[C@@H]1CN([C@@H](C)CO)C(=O)c2cccc(NC(=O)Nc3ccccc3)c2O[C@@H]1CN(C)Cc1ccc(-c2ccccc2)cc1	-70	-102*
C[C@@H]1CN([C@@H](C)CO)C(=O)c2cc(NS(=O)(=O)c3ccc(F)cc3)ccc2O[C@@H](C)CCCCO[C@@H]1CN(C)C(=O)Nc1ccc(C(F)(F)F)cc1	-88*	-1
C[C@@H]1CN([C@H](C)CO)C(=O)c2cc(NC(=O)Cc3ccccc3)ccc2O[C@@H](C)CCCCO[C@H]1CN(C)C(=O)Nc1cccc2ccccc12	-87*	-2
C[C@@H]1CN([C@@H](C)CO)C(=O)c2cccc(NC(=O)Nc3ccc4c(c3)OCO4)c2O[C@@H]1CN(C)Cc1ccc(C(=O)O)cc1	10	-4
O=C(Nc1cccc(Cl)c1)N[C@@H]1CC[C@H](CCNC(=O)C2CCCC2)O[C@@H]1CO	-3	-5
C[C@@H]1CN([C@@H](C)CO)C(=O)c2cc(NC(=O)Nc3ccc(F)cc3)ccc2O[C@@H](C)CCCCO[C@H]1CN(C)C(=O)C1CCCCC1	-52	1
C[C@@H]1CN([C@@H](C)CO)C(=O)c2cccc(NC(=O)C3CCCCC3)c2O[C@@H]1CN(C)Cc1ccc(C(=O)O)cc1	16	3
C/C=C/c1ccc2c(c1)O[C@H](CN(C)CC1CC1)[C@H](C)CN([C@H](C)CO)S2(=O)=O	-20	3
C[C@H]1CN([C@@H](C)CO)C(=O)c2cccc(NC(=O)Nc3ccccc3)c2O[C@@H]1CN(C)Cc1ccc(C(=O)Nc2ccccc2N)cc1	-88*	0
C[C@H]1CN([C@@H](C)CO)C(=O)c2cc(NC(=O)Cc3cn(C)c4ccccc34)ccc2O[C@H]1CN(C)CC1CC1	-5	0
COc1ccc(S(=O)(=O)N(C)C[C@@H]2OCCCC[C@@H](C)Oc3ccc(NC(=O)Nc4ccccc4)cc3C(=O)N([C@@H](C)CO)C[C@H]2C)cc1	-74	-6
COc1ccc(C#Cc2ccc3c(c2)[C@H]2[C@H](CCN2C(=O)C2CCCCC2)[C@H](CO)N3)cc1	-37	-5
CCCN(C)C[C@@H]1OCCCC[C@@H](C)Oc2ccc(NS(=O)(=O)c3ccc(C)cc3)cc2C(=O)N([C@H](C)CO)C[C@H]1C	-89*	6
COc1ccc2c3c(n(C)c2c1)[C@H](CO)N(C(=O)C1CCCC1)CC31CN(Cc2cccc(F)c2)C1	-59	-25
C/C=C/c1ccc2c(c1)[C@@H]1[C@@H](CCN1C(=O)C1CCCC1)[C@H](CO)N2	-80	4
SMILES	Pf Dd2 growth	C diff HTS
O=C(C[C@@H]1CC[C@H]2[C@@H](COC[C@@H](O)CN2Cc2nccs2)O1)NCc1ccccc1	3	-1
C[C@@H]1CN([C@H](C)CO)C(=O)c2cccc(NC(=O)C3CC3)c2O[C@H]1CN(C)Cc1ccc(Oc2ccccc2)cc1	-71	9
CC(C)NC(=O)Nc1cccc2c1O[C@H](CN(C)S(=O)(=O)c1cn(C)cn1)[C@@H](C)CN([C@H](C)CO)C2=O	39	-3
C[C@H](CO)N1C[C@H](C)[C@H](CN(C)Cc2ccc(C(=O)Nc3ccccc3N)cc2)Oc2c(NC(=O)C3CCCCC3)cccc2C1=O	?	-2
COc1ccc2c3c(n(C)c2c1)[C@@H](CO)N(C(=O)C1CCC1)CC31CCN(C(=O)CN(C)C)CC1	-65	0
CCCC#Cc1ccc2c(c1)O[C@@H](CN(C)C(=O)c1ccccc1F)[C@@H](C)CN([C@@H](C)CO)S2(=O)=O	-83*	18
Cc1ccc(S(=O)(=O)N(C)C[C@@H]2OCCCC[C@@H](C)Oc3ccc(NC(=O)Nc4ccc(C(F)(F)F)cc4)cc3C(=O)N([C@H](C)CO)C[C@@H]2C)cc1	-82*	17
CO[C@H]1CN(C)C(=O)c2cc(NC(C)=O)ccc2OC[C@H](C)N(Cc2ccncc2)C[C@H]1C	-80*	.
CCc1csc(N2[C@H](C#N)[C@H](c3ccccc3-c3ccc(F)cc3)[C@H]2CO)n1	-93*	-1
C[C@@H]1CN([C@@H](C)CO)S(=O)(=O)c2ccc(-c3ccc(C(=O)N(C)C)cc3)cc2O[C@@H]1CN(C)Cc1ccc2c(c1)OCO2	-48	3
COc1cccc(S(=O)(=O)N2C[C@H](O)COC[C@@H]3O[C@H](CC(=O)N4CCOCC4)CC[C@H]32)c1	-5	.
C[C@H](CO)N1C[C@H](C)[C@H](CN(C)S(=O)(=O)c2ccc(F)cc2)OCCCC[C@H](C)Oc2ccc(NC(=O)Nc3ccc(C(F)(F)F)cc3)cc2C1=O	-31	.
C[C@@H]1CN([C@H](C)CO)C(=O)Cc2cc(NS(C)(=O)=O)ccc2O[C@H]1CN(C)S(=O)(=O)c1cn(C)cn1	19	5
COc1ccc2c3c([nH]c2c1)[C@@H](CO)N(C)CC31CN(S(=O)(=O)c2cccc(F)c2)C1	-14	-1
CCCN(C)C[C@@H]1OCCCC[C@@H](C)Oc2ccc(NS(=O)(=O)c3ccc(OC)cc3)cc2C(=O)N([C@H](C)CO)C[C@@H]1C	-45	0
CCCC(=O)N1CCC2(CC1)CN[C@@H](CO)c1c2c2ccc(OC)cc2n1C	38	.
COc1ccc2c3c([nH]c2c1)[C@@H](CO)N(Cc1ccncc1)CC31CN(Cc2ccc(-c3ccccn3)cc2)C1	?	4
C/C=C/c1ccccc1[C@H]1[C@@H](C#N)N(C(=O)NC2CCCC2)[C@H]1CO	-82*	-3
COCC(=O)N1CC2(C1)CN(Cc1ccccc1Cl)[C@H](CO)c1[nH]c3cc(OC)ccc3c12	-46	5
COc1ccccc1C#Cc1ccc2c(c1)[C@@H]1[C@@H](CCN1C(=O)c1ccc(F)cc1)[C@@H](CO)N2	7	37
